High-throughput results deposited in PubChem BioAssay by National Center for Advancing Translational Sciences (NCATS).
Most compounds without a hit are left out; they make up all but 1.3% or so of the library.
RGS4 inhibitor: inhibitors of human regulator of G protein signaling 4 | P49798 | Transcreener GDP fluorescence polarization, RGS4-accelerated GTP hydrolysis | Potency, µM (highest dose often 114 µM), for inactives: at the top dose activity change, negative = inhibition, most hits filed as inhibitors | 390,000 tested, 0.039% active; also: % is scaled to controls: 0 for no effect and ±100 for the full control effect; nearly all actives have a fitted effect of over 75% in size
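MLSMR compounds (23 nl, pin-transferred) preincubated 10 min at room temperature with a 500nM (2x) first reagent, then RGS4 at 900nM (2x) plus Transcreener GDP mix added; fluorescence polarization (620/688 nm) read before and after 90 min at 30 °C.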
EPAC2 ag: agonists of human EPAC2 (RAPGEF4); Q8WZA2; EPAC2 activation, biochemical qHTS; response scale: 100% = 6.5 mM cAMP response; Potency, µM (highest dose often 154 µM), inactives show at the highest dose activation, usual class: activators; 360,000 tested, 0.079% active; AID 720711; also: nearly all actives have a fitted effect of over 50% in size
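Readout is BODIPY fluorescence (480 nm excitation, 540 nm emission), which falls as labeled GDP is exchanged off Rap1B. EPAC2 at 100 nM acted on 250 nM RAP1B-BODIPY-GDP with 50 uM GDP present.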
EPAC1 agonist: agonists of human EPAC1 | O95398 | EPAC1 agonist qHTS, biochemical assay; response scale: 100% = response to 6.5 mM cAMP | Potency, µM (titrated, usually from 154 µM), inactives show top-dose activation, most hits filed as activators | 360,000 tested, 0.073% active | AID 720707; also: nearly all actives have a fitted effect of over 60% in size
Target sequence (O95398 whole entry, looked up): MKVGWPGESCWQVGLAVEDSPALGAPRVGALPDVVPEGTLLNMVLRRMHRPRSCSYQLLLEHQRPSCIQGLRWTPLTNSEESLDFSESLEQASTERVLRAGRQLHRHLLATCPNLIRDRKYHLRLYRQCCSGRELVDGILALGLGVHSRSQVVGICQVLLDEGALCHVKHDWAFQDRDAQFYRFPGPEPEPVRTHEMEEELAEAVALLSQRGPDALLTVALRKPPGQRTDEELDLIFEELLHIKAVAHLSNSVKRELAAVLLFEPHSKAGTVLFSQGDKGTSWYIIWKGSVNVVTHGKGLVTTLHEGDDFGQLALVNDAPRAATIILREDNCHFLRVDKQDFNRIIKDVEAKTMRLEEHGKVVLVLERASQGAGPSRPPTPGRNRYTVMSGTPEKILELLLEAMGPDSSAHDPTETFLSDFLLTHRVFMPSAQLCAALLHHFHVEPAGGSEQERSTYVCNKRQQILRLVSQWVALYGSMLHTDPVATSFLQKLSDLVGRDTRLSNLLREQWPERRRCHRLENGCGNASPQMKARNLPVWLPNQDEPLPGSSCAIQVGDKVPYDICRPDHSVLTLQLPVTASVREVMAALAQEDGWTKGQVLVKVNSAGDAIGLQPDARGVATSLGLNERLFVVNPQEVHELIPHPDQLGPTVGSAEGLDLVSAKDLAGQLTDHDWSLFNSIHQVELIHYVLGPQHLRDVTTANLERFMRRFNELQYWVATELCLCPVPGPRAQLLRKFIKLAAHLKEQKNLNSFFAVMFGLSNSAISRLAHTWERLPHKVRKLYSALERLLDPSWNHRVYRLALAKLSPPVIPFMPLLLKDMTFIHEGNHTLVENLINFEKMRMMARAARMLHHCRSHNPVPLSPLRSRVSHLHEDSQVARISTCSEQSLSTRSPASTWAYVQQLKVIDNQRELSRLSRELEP
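Compounds were pinned as a concentration titration into mixtures of EPAC1 (100 nM), BODIPY-GDP-loaded Rap1B (250 nM) and GDP (50 uM). After 5 min at room temperature, fluorescence was followed for 30 min; activity was scaled to 6.5 mM cAMP.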
EPAC2 antagonist: blocks human EPAC2 exchange factor; AID 720708; Potency, µM (doses to about 114 µM), inactives show at the top dose activity, negative = inhibition, actives largely listed as inhibitors; Q8WZA2; EPAC2 GEF exchange of Rap1B-BODIPY-GDP, fluorescence; 360,000 tested, 0.18% active; also: % is scaled to controls: 0 for no effect and ±100 for the full control effect; nearly all actives have a fitted effect of over 45% in size
EPAC1 antagonist: blocks human EPAC1 exchange factor; O95398; EPAC1 GEF assay, Rap1b-BODIPY-GDP exchange fluorescence; Potency, µM (top dose mostly 115 µM), for the others: at the highest dose activity change, negative = inhibition, most hits filed as inhibitors; 360,000 tested, 0.14% active;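 also: plate controls were vehicle for no effect and positive control for full effect; nearly all actives have a fitted effect of over 50% in size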
BRCA1 expr act: increases BRCA1 expression; MCF7-BRCA1-FFLuc reporter, luminescence, 48 h; response scale: scaled: vehicle 0%, 10 µM genistein 100%; Potency, µM (series often up to 46.1 µM), for inactives: at the highest dose activation, hits mostly activators; 380,000 tested, 1.1% active; also: nearly all actives have a fitted effect of over 80% in size
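First, MCF7-BRCA1-FFLuc cells (2000/well) attach for 2 h; next, compounds are pin-added and incubated 48 h at 37 °C; finally, luciferase reagent is added and luminescence read after 15 min.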
* marks the source's active call; other numbers are inactive results; i = inactive; u = inconclusive; x = no result given; [ ] = remark or other dose. Calls follow the shape of the dose curve; as a rule, active = well fitted curve in the direction sought with a large enough effect; inconclusive = small, poorly fitted or top-dose-only effect, or another doubt; inactive = no such curve, though single readings can be large; an effect the other way counts as inactive or inconclusive. Potency is read from the fitted curve at half-maximal effect.

SMILES | RGS4 inhibitor | EPAC2 ag | EPAC1 agonist | EPAC2 antagonist | EPAC1 antagonist | BRCA1 expr act
COCCn1c(SCC(=O)Nc2ccc3c(c2)OCCO3)nc2c(c1=O)SC(C)C2 (configuration not stated) | 4% | 9% | 7% | 1% | -16% | 8.9µM*
COc1ccc(NC(=S)NC(=O)C2CCCCC2)cc1 | -11% | 7% | 3% | -3% | 5% | 7.9µM*
Cc1ccc(NC(=O)CN2C(=O)S/C(=C/c3ccc(O)c([N+](=O)[O-])c3)C2=O)cc1C | u | -12% | 1% | u | 45µM* | -6%
O=C(NCCc1ccccc1)c1cccc(NC(=O)C2CCCC2)c1 | -2% | -2% | -7% | -8% | -6% | 10µM*
CCOc1ccc2nc(SCc3ccccc3C#N)sc2c1 | -12% | 4% | -2% | 2% | -6% | 7.9µM*
COc1cccc(CN(C)C(=O)CSc2nc3ccccc3[nH]2)c1OC | 14% | 7% | 12% | -8% | 6% | 19%
COc1cc2c(cc1OC)C(c1ccccc1)N(C(=O)c1ccco1)CC2 (configuration not stated) | -17% | 15% | -4% | 10µM* | -30% | -24%
CCN=c1scc(-c2ccco2)n1/N=C/c1ccc(OC)c(O)c1 | u | 10% | u | -18% | -23% | 6.3µM*
CN1CCN(NC(=O)/C=C/c2cccc([N+](=O)[O-])c2)CC1 | 6% | 12% | 5% | 2% | -10% | 7%
O=C(Nc1nccs1)c1cccnc1 | -13% | -6% | 4% | -1% | 8% | -13%
CC(C(=O)NC1CCCCC1)N1CCN(S(=O)(=O)c2cccs2)CC1 (configuration not stated) | 14% | 5% | 2% | 4% | -5% | 9%
CCCN1CCc2c(sc(NC(=O)c3ccc(S(=O)(=O)N(C)c4ccccc4)cc3)c2C(N)=O)C1 | -31% | 112µM* | 19% | 0% | 5% | -43%
CC(Sc1nc2ccccc2c(=O)n1CC1CCCO1)C(=O)N(C)Cc1ccccc1 (configuration not stated) | 19% | 6% | -5% | 6% | -3% | -28%
COC(=O)Cc1ccc2sc(-c3ccccc3)nc2c1 | -13% | 13% | 11% | -5% | -12% | 7.1µM*
Cc1sc(N)c(C#N)c1C | -14% | -7% | -3% | 0% | -21% | 24%
Cc1cc(C)c2c(CN(C)Cc3ccccc3)cc(=O)oc2c1 | x | 13% | 6% | -27% | 0% | 13µM*
COc1ccc(NC(=O)CSc2nc3sc4c(c3c(=O)n2-c2ccc(OC)cc2)CCN(C)C4)cc1 | -46% | u | 6% | 71µM* | -6% | 3%
COc1ccc(N2C(=O)c3ccccc3NC2c2ccc(OC)c(COc3ccccn3)c2)cc1 (configuration not stated) | 20% | 3% | 6% | -14% | 26% | 6.3µM*
CCCC1C2CN(C(C)C)CC=C2C(C#N)=C(N)C1(C#N)C#N (configuration not stated) | -10% | 56µM* | 63µM* | 35µM* | u | 15%
O=C(Nc1ccc(Br)cc1)c1ccco1 | 10% | 12% | 9% | -15% | -7% | u
COc1ccc2sc(NCc3ccccc3)nc2c1 | 5% | 4% | 3% | 0% | -6% | 2.8µM*
CCOC(=O)CC(NC(=O)c1cc2cccc(OC)c2oc1=O)c1ccc(OC)cc1 (configuration not stated) | 0% | 5% | 8% | -2% | -3% | 13µM*
COc1ccc(O)c(-c2cc(C(F)(F)C(F)F)nc(-c3ccccc3)n2)c1 | -11% | -9% | -19% | 7% | 2% | 14%
CCOC(=O)C1CCN(C(=O)c2cc3c(C)cc(C)cc3[nH]2)CC1 | -39% | 1% | -8% | -3% | 10% | 10%
Cc1nn(-c2ccc(F)cc2)c(Cl)c1/C=N/NC(=O)c1cccc(S(=O)(=O)N2CCCC2)c1 | -23% | 8% | -2% | 15% | -7% | -9%
SMILES | RGS4 inhibitor | EPAC2 ag | EPAC1 agonist | EPAC2 antagonist | EPAC1 antagonist | BRCA1 expr act
Nc1c(C(=O)Nc2ccc3c(c2)OCCO3)nnn1Cc1cccc(Cl)c1 | -5% | 8% | 2% | -3% | -9% | 3.2µM*
COc1cc2c(c(OC)c1OC)C(c1ccc3c(c1)OCO3)CC(=O)O2 (configuration not stated) | 16% | 12% | 4% | 40µM* | -1% | 10%
O=C1c2ccccc2NC2(CCCCC2)N1c1ccc(O)cc1 | -16% | 4% | -1% | 11% | -1% | 11µM*
CN1CCC(N(C)S(=O)(=O)c2ccc(NC(=O)COc3ccc([N+](=O)[O-])cc3)cc2)CC1 | 8% | 4% | -9% | 1% | 8% | -11%
Cc1cccnc1Nc1nc(-c2ccc(O)cc2O)cs1 | 28%[11.4 µM] | 5% | 26% | -19% | 2% | u
COc1ccc2nc(Nc3nc(C)c(C(C)=O)s3)sc2c1 | 6%[11.4 µM] | -21% | -4% | 11% | 9% | u
O=C(CCCOc1ccccc1)Nc1nc2ccccc2[nH]1 | -16% | -5% | -8% | 2% | -3% | 6.3µM*
O=c1[nH]c2ccccc2nc1Cc1ccccc1 | -3% | 1% | 12% | 0% | -23% | 23%
Cc1cccc(NC(=O)C(=O)NNC(=O)c2ccc(C(C)(C)C)cc2)c1 | 14% | -10% | -19% | 53% | u | 42%
N#C/C(=C\c1ccc(N2CCOCC2)c([N+](=O)[O-])c1)c1nc2ccccc2[nH]1 | -23% | 1% | 11% | -11% | 11% | -39%
O=C(CS(=O)(=O)c1ccc(F)cc1)Nc1nccs1 | -9% | 2% | 3% | 14% | -8% | -5%
COCCNC(=O)C(OC(=O)c1nsc(Cl)c1Cl)C(C)C (configuration not stated) | 24% | 5% | -4% | 5% | -4% | 0%
CCOC(=O)c1cc(C(=O)NCc2ccc(Cl)cc2Cl)nn1C | 15% | 10% | -10% | -16% | -18% | 0%
CCCc1nnc(NC(=S)Nc2ccccc2)s1 | -47% | 1% | -9% | 13% | 8% | 2.2µM*
COc1ccccc1CNC(=O)COC(=O)c1ccc(N2CCCC2=O)cc1 | -18% | 4% | -7% | -3% | -5% | -1%
COc1ccccc1N=c1oc2cc(O)ccc2cc1C(=O)NCC1CCCO1 (configuration not stated) | 9% | 2% | 4% | 11% | 17% | -13%
CCOc1ccc(C(=O)Nc2ccc3nc(Nc4cccc(C(F)(F)F)c4)cc(C)c3c2)cc1OCC | -23% | x | x | x | x | -5%
Cc1cc(C)cc(NC(=O)CSc2nnc(-c3ccccc3C)o2)c1 | 2% | -11% | -3% | 10% | 5% | u
CCn1cnc2cc(NC(=O)c3ccc(C)cc3)ccc21 | -11% | 2% | -3% | -12% | -4% | 4.5µM*
O=C(Cn1cc2c(n1)CCCC2)NCCCN1CCN(C2CCCCC2)CC1 | 11% | 8% | 0% | -11% | u | 3%
C[C@H](Cc1ccc(O)c(O)c1)[C@@H](C)Cc1ccc(O)c(O)c1 | 15µM* | x | x | x | x | 0%
O=C(COC(=O)C1CC1)Nc1ccccc1Sc1ccccc1 | 11% | 14% | 11% | 56µM* | -12% | -7%
COc1ccc2cnn(-c3ccc(OC(F)(F)Cl)cc3)c(=O)c2c1OC | -2% | 0% | -8% | 3% | -1% | 12%
